# Out of some 48,000 compounds screened, about 13,000 (27%) showed an effect of 50% or more. Some of the results follow.
# Test system: Wolbachia pipientis
# Assay: Anti-Wolbachia Cell-Based Screen
# Format: functional
# Set-up: scale not given: in the data most compounds retested in dose-response had high values
# Conditions: 5 µM
row,Compound,Percent Effect [%]
1,CCCc1cncnc1N1CCC(NCCc2ccc(O)cc2)CC1,1.389
2,CC(C#N)CSc1ccccc1NCC(=O)Nc1ccccc1 (stereo not given),-8.038
3,COc1cc(N2CCCn3cnc(COC(C)C)c3C2)ncn1.O=CO,-4.807
4,c1coc(CN2CC[C@@H]3O[C@@H](COCC4CCOCC4)CC[C@@H]32)c1,95.89
5,CC(C)N1CCn2c(nc3cc(C(N)=O)ccc32)C1,42.97
6,Cc1nnc(CN(Cc2ccc3c(c2)OCO3)C2CCCCC2)o1,129.8
7,O=C(NCc1cccs1)C1CNCC12CCOCC2.O=C(O)C(F)(F)F (stereo not given),1.102
8,CCNC(=O)CN(CC)C(=O)Cc1csc(C(C)C)n1,11.15
9,O=S(=O)(CCNC1CCc2ncnn2C1)c1ccc(Cl)cc1 (stereo not given),86.02
10,CC1(C)CN(Cc2csc(CS(C)(=O)=O)n2)Cc2ccccc21,-1.783
11,COCCN(C)C[C@@H]1CCC[C@@H]2CN(c3ncccn3)C[C@@H]21.O=C(O)C(F)(F)F,-1.943
12,COC(=O)CC1C(=O)NCCN1c1nc2c(s1)c(C)nn2C (stereo not given),-2.847
13,Fc1cccc(CCN(c2ccc3nnnn3n2)C2CC2)c1,-14.94
14,CN1CCN(C(=O)N2C[C@H]3CC[C@@H]2CN(Cc2ccccc2)C3)CC1,-20.32
15,Cc1cccc(CNCc2c(C(C)C)nn(C)c2N2CCOCC2)n1,-7.798
16,c1ccc(-c2cc(CC3(NCc4ncc[nH]4)COC3)no2)cc1,-5.291
17,O=C(Nc1ccc(-c2cscn2)cc1)C1CCCN(Cc2ccon2)C1 (stereo not given),-5.748
18,O=C(CCn1cncn1)N1CC[C@@H](c2ccc3ccccc3c2)[C@H](O)C1,2.781

row,Compound,Percent Effect [%]
1,CN1CCOC(CN(C(=O)CCc2ccco2)c2nccs2)C1 (stereo not given),89.12
2,CN1CCOC(C)(C(=O)Nc2nccs2)C1 (stereo not given),89.7
3,CCCS(=O)(=O)c1ccc(N2CCC(Cc3ccccc3)CC2)nn1,21.52
4,CC(C)C(NC(=O)c1nc(N2CCOCC2)ncc1Cl)c1cccs1 (stereo not given),8.573
5,COCc1noc(C2(c3ccc(Br)cc3)CCOCC2)n1,-15.05
6,O=C(N[C@@H]1CN(Cc2ccc3c(c2)OCO3)[C@@H]2CCCO[C@@H]21)C1CC1,-19.8
7,Cc1ncc(CC(=O)N2CCCCC2CCN2CCCC2)c(=O)[nH]1 (stereo not given),-18.36
8,CCNC(=O)C1CCCN(C(=O)Nc2ccc3c(c2)CCCN3C)C1 (stereo not given),-0.07324
9,O=C(CCc1ccsc1)Nc1cnccc1O,9.927
10,Cc1nnc([C@H]2C[C@H]3OCC[C@H]3N(S(=O)(=O)CC(C)C)C2)o1,-13.43
11,CS(=O)(=O)N1CCc2ccc(C(=O)N3CCn4ncnc4C3)cc21,111.8
12,Cc1nn(CCO)c(C)c1CNC1CCC(C)(C)c2ccccc21 (stereo not given),-8.145
13,CC(C)CC(=O)N1C[C@@H]2CCN(c3cnccn3)C[C@@H]2C1.O=C(O)C(F)(F)F,83.3
14,N#Cc1cccc(CN2C[C@@H](F)[C@@H](OCc3nc4ccccc4[nH]3)C2)c1,3.783
15,Cc1nc(-c2ccccc2C)n(CC(=O)NC(C)C)n1,-16.1
16,CN1CCOC(CN(C(=O)COc2ccccc2)c2nccs2)C1 (stereo not given),132.7
17,CC(C)CN1C[C@H]2CCN(C(=O)C3CCCO3)CC[C@H]2S1(=O)=O (stereo not given in full),-18.66

# Reference: ChEMBL document CHEMBL3988442, “University of Dundee, Small-Polar-MMV Screening Library” (2021)
